The target in experiment [1] is Albumin (Bos taurus) (UniProt P02769). Put plainly: bovine serum albumin binders on microarray, profiling panel, artefact control for SMM control protein annotation, biochemical, small-molecule microarray, Alexa647 label, 635/667 nm fluorescence (AID 1118).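 Also: score merges 667 nm emission intensity and signal-to-noise per printed compound spot.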 The note with it: BSA-A647 binding, fluorescence 635 nm, higher = more signal.
Experiment [2] is described as follows: small-molecule microarray binders of probe aXIP, primary screen, biochemical, NeuroSMM set, 635/667 nm fluorescence (AID 1119).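 Also: probe is the protein aXip251-270 applied at 1 µg/mL to compound-printed slides; binding of probe to printed compounds measured as 667 nm fluorescence plus signal to noise.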 The note with it: higher = more signal, called active from +8 up or from −8 down.
Experiment [3] can be described thus: small-molecule binders of probe aNOTCH3, primary screen, biochemical, small-molecule microarray, 635/667 nm fluorescence (AID 1120).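 Also: probe is a biotin-tagged antibody raised against NOTCH3 rather than NOTCH3 protein; score merges spot fluorescence near 667 nm with spot signal to noise.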 The note with it: higher = more signal.
Experiment [4] can be described thus: small-molecule binders of probe aNOTCH2, primary screen, biochemical, small-molecule microarray, 635/667 nm fluorescence (AID 1121).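 Also: score merges feature fluorescence read at 667 nm with its signal to noise.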 The note with it: higher = more signal.
The target in experiment [5] is Carbonic anhydrase 2 (Homo sapiens) (UniProt P00918). Put plainly: CAII small-molecule binders, profiling panel, biochemical, small-molecule microarray, Alexa647-labelled CAII (AID 1122). The note with it: CAII-A647 binding fluorescence, higher = more signal.
Experiment [6] is described as follows: COS7 lysate on small-molecule microarray, probe aHis, 635 nm (AID 1123).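 Also: z-score combines 667nm fluorescence intensity with signal-to-noise per printed compound spot.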 The note with it: COS7 cell lysate, fluorescence, higher = more signal.
A short description of experiment [7]: compound binding in COS7 lysate, probe aLAP1, primary screen, cell lysate, small-molecule microarray (AID 1124).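 Also: lysate comes from COS7 cells expressing LAP1 and is applied at 0.3 µg/mL; score merges spot fluorescence near 667 nm with signal-to-noise over triplicate slides.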 The note with it: probe aLAP1, fluorescence, higher = more signal.
The subject of experiment [8] is Sam68 (KHDRBS1). Description: Sam68 small-molecule binders, primary screen, biochemical, small-molecule microarray, 635 nm fluorescence (AID 1125).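 Also: score merges 667 nm channel intensity with signal to noise over triplicate slides.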 The note with it: small-molecule microarray binding, higher = more signal.
The subject of experiment [9] is Chordin-like protein 2 (CHRDL2). Description: CHRDL2 small-molecule binders, primary screen, biochemical, small-molecule microarray, 635 nm fluorescence (AID 1126).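 Also: printed compound slides probed with Chrdl2 protein at 4 µg/mL for 1 h at 4 C; score merges 667 nm emission intensity with signal to noise over three replicate slides.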 The note with it: small-molecule microarray binding, fluorescence 635 nm; higher = more signal.
Experiment [10] addresses Concanavalin-A (Canavalia ensiformis) (UniProt P02866). Put plainly: ConA small-molecule binders, primary screen, artefact control for SMM control protein annotation, biochemical, small-molecule microarray, Alexa647 label, 635 nm (AID 1127).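 Also: z combines 667 nm emission intensity with signal-to-noise across three replicate slides.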 The note with it: ConA-A647 binding fluorescence, higher = more signal.
Experiment [11] in a line: anti-His antibody binders, primary screen, artefact control for SMM control protein annotation, biochemical, small-molecule microarray, 635 nm fluorescence (AID 1128).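 Also: score merges feature fluorescence with signal-to-noise for each printed compound spot.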 The note with it: anti-His Alexa647 antibody binding, higher = more signal.
Experiment [12] has as its system Human papillomavirus type 1a E7 protein (residues 1-88). Description: HPV1a E7 small-molecule binders, primary screen, biochemical, small-molecule microarray, residues 1-88, 635 nm (AID 1129). The note with it: small-molecule microarray binding, fluorescence 635 nm; higher = more signal.
For experiment [13], the target named is Focal adhesion kinase 1 (Homo sapiens) (UniProt Q05397). Description: small-molecule microarray binders of FAK, primary screen, biochemical, 635/667 nm fluorescence, BSA, DTT (AID 1130).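 Also: composite of spot emission at 667 nm and signal to noise over triplicate slides.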 The note with it: PTK2 binding, 635 nm fluorescence, higher = more signal.
Sequence of Focal adhesion kinase 1 (Homo sapiens) (Q05397 whole entry, looked up): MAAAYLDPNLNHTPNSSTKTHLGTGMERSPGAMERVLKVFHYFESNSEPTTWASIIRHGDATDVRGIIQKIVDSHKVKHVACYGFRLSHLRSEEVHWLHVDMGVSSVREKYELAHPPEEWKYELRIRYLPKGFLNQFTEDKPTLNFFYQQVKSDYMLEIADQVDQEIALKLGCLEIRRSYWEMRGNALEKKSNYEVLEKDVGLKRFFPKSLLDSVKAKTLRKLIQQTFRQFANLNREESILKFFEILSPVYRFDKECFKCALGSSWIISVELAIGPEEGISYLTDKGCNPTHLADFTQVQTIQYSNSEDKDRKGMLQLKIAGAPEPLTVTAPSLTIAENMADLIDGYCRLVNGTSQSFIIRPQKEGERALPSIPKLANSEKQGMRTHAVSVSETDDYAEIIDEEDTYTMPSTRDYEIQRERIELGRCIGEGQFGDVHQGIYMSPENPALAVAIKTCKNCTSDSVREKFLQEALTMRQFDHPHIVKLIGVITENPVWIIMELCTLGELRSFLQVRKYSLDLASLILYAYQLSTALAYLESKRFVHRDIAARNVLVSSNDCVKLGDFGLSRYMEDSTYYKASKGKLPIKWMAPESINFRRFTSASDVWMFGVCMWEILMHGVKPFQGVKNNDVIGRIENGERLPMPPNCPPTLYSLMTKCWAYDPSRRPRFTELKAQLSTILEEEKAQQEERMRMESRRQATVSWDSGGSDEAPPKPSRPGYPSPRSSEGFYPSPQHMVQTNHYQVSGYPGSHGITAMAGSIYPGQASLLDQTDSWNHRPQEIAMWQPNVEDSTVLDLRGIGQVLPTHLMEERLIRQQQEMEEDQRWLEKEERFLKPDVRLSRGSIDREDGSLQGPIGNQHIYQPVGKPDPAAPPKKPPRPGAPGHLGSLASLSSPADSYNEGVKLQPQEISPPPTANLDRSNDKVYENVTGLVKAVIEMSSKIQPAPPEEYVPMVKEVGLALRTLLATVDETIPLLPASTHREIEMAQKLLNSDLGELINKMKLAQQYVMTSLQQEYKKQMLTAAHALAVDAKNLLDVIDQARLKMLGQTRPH
Experiment [14] has as its system Fibrinogen (Alexa647-labelled). Put plainly: fibrinogen binders on compound microarrays, profiling panel, artefact control for SMM control-protein annotation, biochemical, small-molecule microarray, 635/667 nm fluorescence (AID 1131).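 Also: z-score merges 667 nm fluorescence with per-spot signal-to-noise over triplicate slides.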 The note with it: fibrinogen-A647 binding fluorescence, higher = more signal.
Experiment [15] concerns the target Follistatin (Homo sapiens) (UniProt P19883). Description: follistatin binders on small-molecule microarrays, primary screen, biochemical, small-molecule microarray, 635/667 nm fluorescence (AID 1132). The note with it: FST binding, 635 nm fluorescence, higher = more signal.
Experiment [16] deals with Fibroblast growth factor 2 (Homo sapiens) (UniProt P09038). Description: FGF2 binders on small-molecule microarrays, primary screen, biochemical, small-molecule microarray, 635/667 nm fluorescence (AID 1133). The note with it: small-molecule microarray binding, FGF2, fluorescence 635/667; higher = more signal.
Sequence of Fibroblast growth factor 2 (Homo sapiens) (P09038 whole entry, looked up): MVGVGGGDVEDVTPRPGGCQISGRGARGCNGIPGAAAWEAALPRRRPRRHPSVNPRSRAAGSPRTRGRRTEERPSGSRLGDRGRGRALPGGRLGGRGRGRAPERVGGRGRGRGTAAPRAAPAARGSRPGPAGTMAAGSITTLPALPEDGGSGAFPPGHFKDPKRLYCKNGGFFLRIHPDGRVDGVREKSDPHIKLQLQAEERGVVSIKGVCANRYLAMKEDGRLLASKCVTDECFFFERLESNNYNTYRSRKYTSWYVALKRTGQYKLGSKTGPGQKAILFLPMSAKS
Experiment [17] in a line: mitochondrial membrane potential change in A549 cells, profiling panel, cell-based, JC-1 fluorescence, basal, 24 h, 100 nL (AID 1138).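 Also: A549 lung adenocarcinoma cells under basal conditions with no added stimulus; test concentration not given here.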 The note with it: higher = more signal.
Experiment [18] relates to Lefty1. Description: Lefty1 binders on small-molecule microarrays, primary screen, biochemical, small-molecule microarray, 635/667 nm fluorescence (AID 1139). The note with it: small-molecule microarray binding, fluorescence 635/667; higher = more signal.
The subject of experiment [19] is wheat germ agglutinin (Triticum aestivum), Alexa647-labelled. Description: wheat germ agglutinin binders on compound microarrays, profiling panel, artefact control for SMM control-protein annotation, biochemical, small-molecule microarray, 635/667 nm fluorescence (AID 1140).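 Also: score merges 667 nm feature emission with signal to noise over triplicate slides.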 The note with it: WGA-A647 binding, 635 nm fluorescence, higher = more signal.
Experiment [20] deals with Luciferin 4-monooxygenase (Photinus pyralis) (UniProt P08659). Description: firefly luciferase enzyme inhibitors, primary screen, biochemical, luminescence, purified enzyme, 2006 set (AID 1141).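 Also: cell-free assay with purified firefly luciferase at 100 ng per well in PBS; test concentration not given here.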 The note with it: SteadyGlo luminescence, 30 min, higher = more signal, called active from +8 up or from −8 down.
Sequence of Luciferin 4-monooxygenase (Photinus pyralis) (P08659 whole entry, looked up): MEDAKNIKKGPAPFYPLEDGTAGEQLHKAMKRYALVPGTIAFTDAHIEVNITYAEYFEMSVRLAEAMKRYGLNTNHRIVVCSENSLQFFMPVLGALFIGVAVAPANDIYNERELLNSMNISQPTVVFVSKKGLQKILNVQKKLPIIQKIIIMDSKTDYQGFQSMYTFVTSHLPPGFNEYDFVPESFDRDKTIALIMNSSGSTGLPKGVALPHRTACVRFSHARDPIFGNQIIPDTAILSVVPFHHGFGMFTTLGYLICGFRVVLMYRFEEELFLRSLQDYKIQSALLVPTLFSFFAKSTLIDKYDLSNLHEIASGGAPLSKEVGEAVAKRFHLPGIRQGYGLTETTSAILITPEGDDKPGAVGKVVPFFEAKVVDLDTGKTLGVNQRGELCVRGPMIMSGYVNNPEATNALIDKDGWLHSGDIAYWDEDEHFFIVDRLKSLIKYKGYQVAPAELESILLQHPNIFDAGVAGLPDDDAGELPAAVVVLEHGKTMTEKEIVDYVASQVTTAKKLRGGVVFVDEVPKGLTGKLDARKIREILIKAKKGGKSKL

The structures appear in SMILES notation. The source made the active and inactive calls.

Sequence of Concanavalin-A (Canavalia ensiformis) (P02866 whole entry, looked up): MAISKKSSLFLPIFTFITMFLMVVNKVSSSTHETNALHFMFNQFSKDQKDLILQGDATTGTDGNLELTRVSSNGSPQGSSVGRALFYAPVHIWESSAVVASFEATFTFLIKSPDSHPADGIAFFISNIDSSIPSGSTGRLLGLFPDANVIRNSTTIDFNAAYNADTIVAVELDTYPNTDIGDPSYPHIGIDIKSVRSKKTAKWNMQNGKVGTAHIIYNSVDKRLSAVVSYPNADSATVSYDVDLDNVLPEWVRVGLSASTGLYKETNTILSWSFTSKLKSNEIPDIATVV
Sequence of Albumin (Bos taurus) (P02769 whole entry, looked up): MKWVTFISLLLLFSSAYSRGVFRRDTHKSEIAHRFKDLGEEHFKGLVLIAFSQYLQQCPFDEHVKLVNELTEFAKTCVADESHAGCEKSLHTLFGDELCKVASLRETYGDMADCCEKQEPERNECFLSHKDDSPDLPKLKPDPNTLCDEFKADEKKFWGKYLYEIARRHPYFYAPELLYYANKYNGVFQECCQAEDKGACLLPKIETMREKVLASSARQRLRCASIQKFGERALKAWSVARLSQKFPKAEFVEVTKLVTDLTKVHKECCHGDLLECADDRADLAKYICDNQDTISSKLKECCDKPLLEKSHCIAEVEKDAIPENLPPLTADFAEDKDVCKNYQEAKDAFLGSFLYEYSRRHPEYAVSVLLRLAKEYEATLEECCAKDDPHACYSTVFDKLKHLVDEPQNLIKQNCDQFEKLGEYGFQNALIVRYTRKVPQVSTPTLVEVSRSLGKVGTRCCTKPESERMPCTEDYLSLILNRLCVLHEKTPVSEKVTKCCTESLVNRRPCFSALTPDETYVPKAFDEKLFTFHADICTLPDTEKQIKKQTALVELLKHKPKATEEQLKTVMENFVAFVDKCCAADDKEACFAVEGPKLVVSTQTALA
Sequence of Follistatin (Homo sapiens) (P19883 whole entry, looked up): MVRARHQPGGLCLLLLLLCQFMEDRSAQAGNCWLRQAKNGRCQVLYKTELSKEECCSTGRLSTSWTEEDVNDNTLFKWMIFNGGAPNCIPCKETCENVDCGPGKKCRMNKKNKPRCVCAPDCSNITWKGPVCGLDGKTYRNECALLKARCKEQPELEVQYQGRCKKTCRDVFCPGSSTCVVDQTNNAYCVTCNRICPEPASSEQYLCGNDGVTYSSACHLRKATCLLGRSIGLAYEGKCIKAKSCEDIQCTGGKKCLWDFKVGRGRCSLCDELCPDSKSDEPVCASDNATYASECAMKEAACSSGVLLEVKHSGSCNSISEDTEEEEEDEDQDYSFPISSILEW

Consider `O=C1CCCC=C1C(O)c1ccc([N+](=O)[O-])cc1` (stereo not given), for which the composite z-score in [1] is 0.265; in experiment [3], 0.0494; in [4], -0.148; in [5] it was -0.187; in [6], -0.251; in experiment [7], 0.0252. Moreover, the composite z-score in experiment [8] was -0.311; in experiment [9], 0.0616; in [10], -0.343; in experiment [11], -0.162; in experiment [12] it was 0.154; in experiment [13], -0.126. Moreover, the composite z-score in experiment [14] was -0.101; in [15], -0.102; in experiment [16], 0.511; in experiment [18], 0.0283; in [19], -0.199. Moreover, in [2], the composite Z-score was -0.163 (inactive). Further, the z-score in experiment [17] is -0.115; in [20], -0.171 (inactive).

For the compound `CCOC(=O)[C@H](Cc1ccccc1)NC(=O)CCC1CC(OC(=O)NCCc2ccc(F)cc2)CC2(CCCC(COC(=O)NCCOc3ccccc3)O2)O1` (stereo not given in full), the composite z-score is 0.595 in experiment [1]; 0.0833 in [3]; -0.0189 in experiment [4]; 0.0403 in experiment [5]; 0.585 in experiment [6]; 0.283 in [7]. The composite z-score in experiment [8] is 1.29; in experiment [9], 0.508; in experiment [10], 0.909; in experiment [11] it was 0.569; in experiment [12] it was 1.18; in experiment [13], 0.237. The composite z-score in [14] is 0.855; in [15], 0.557; in experiment [16] it was 1.24; in experiment [18] it was 1.29; in experiment [19], 0.362. For the same compound, in experiment [2], the composite Z-score is -0.275 (inactive). In addition, the z-score was 0.678 in [17] and 0.46 (inactive) in experiment [20].

As for `CCN1C(=O)[C@H]2[C@H]3[C@H](O)[C@H](O)CC(=NO[C@@H](C)c4cc(-c5c(C)cc(C)cc5C)no4)[C@@H]3CC[C@H]2C1=O`, the composite z-score in experiment [1] was 0.581; in experiment [3], 0.051; in experiment [4], -0.0562; in experiment [5], 0.465; in [6], 1.11; in [7], 0.693. The composite z-score in experiment [8] was 1.3; in experiment [9], 0.333; in experiment [10] it was 1.02; in experiment [11] it was -0.185; in experiment [12], 0.918; in experiment [13], 0.23. Further, the composite z-score in experiment [14] is 0.813; in [15] it was 0.809; in [16], 1.08; in [18], 0.922; in experiment [19] it was 1.01. In addition, the composite Z-score in [2] is -0.0662 (inactive). Further, the z-score in experiment [17] is 0.474; in [20], 1.06 (inactive).

Turning to `Cc1cc2c(nc1C)CCCCN2CC(O)CN1CCCc2nc(-c3ccc(Br)cc3)ccc21` (stereo not given), the composite z-score stood at 0.466 in experiment [1]; 0.298 in [3]; 0.0067 in experiment [4]; 0.493 in [5]; 0.417 in experiment [6]; 0.293 in experiment [7]. For the same compound, the composite z-score stood at 0.754 in [8]; 0.613 in [9]; 0.783 in experiment [10]; 0.819 in experiment [11]; 0.582 in experiment [12]; 0.171 in experiment [13]. Moreover, the composite z-score in experiment [14] was -0.564; in [15], 1.06; in experiment [16], 0.709; in experiment [18], 0.998; in [19], 0.765. In experiment [2], the composite Z-score was -0.211 (inactive). Moreover, the values for the z-score in experiment [17] and in [20] were 1.59 and -0.802 (inactive), respectively.

Turning to `CCc1cc2c(nc1CC)CCN(CCC(C)=NOCC[C@@H]1C=C[C@H](OC(C)=O)[C@@H](COC(C)=O)O1)C2`, the composite z-score in experiment [1] is 0.466; in [3] it was 0.493; in experiment [4], -0.0798; in experiment [5], 0.0943; in [6], -0.119; in experiment [7], 0.277. The composite z-score in [8] was 1.23; in experiment [9], 0.412; in [10], 0.446; in [11], 0.345; in [12] it was -0.19; in [13] it was 0.174. Moreover, the composite z-score in experiment [14] was -0.0226; in experiment [15] it was 0.823; in [16], 0.273; in experiment [18], 1.18; in experiment [19] it was 0.0479. The composite Z-score in experiment [2] is 0.497 (inactive). The z-score in [17] is 0.677; in experiment [20], 0.855 (inactive).

For the compound `CCN1C(=O)[C@H]2[C@H]3[C@H](O)[C@H](O)CC(=NO[C@H](C)c4cn([C@H](CO)Cc5ccccc5)nn4)[C@@H]3CC[C@H]2C1=O`, the composite z-score in experiment [1] is 0.818; in [3] it was 0.0539; in experiment [4], -0.135; in experiment [5] it was 0.412; in experiment [6], 0.785; in experiment [7], 1.39. The composite z-score in [8] was 1.1; in experiment [9] it was -0.0064; in [10] it was 1.05; in experiment [11], 3.76; in [12] it was 1.07; in experiment [13] it was 0.454. For the same compound, the composite z-score in experiment [14] came to 0.932; in experiment [15] it was 0.758; in [16], 0.474; in experiment [18], 0.734; in experiment [19] it was 1.15. Further, the composite Z-score in [2] was 0.444 (inactive). In addition, the z-score was -0.00321 in experiment [17] and 0.275 (inactive) in experiment [20].

Source of the values: PubChem BioAssay.
